Measurements reported in PubChem BioAssay (EPA / NIEHS).
Records with an inconclusive call do not appear. Calls of active or inactive are those of the source. Rule for the calls: active = hit-call score of the fitted dose curve at least 0.9, where 1 is the maximum; inconclusive = response in the unintended direction; inactive = score below 0.9.

What was measured:
[1] = target: human Dopamine Receptor D4.4 (DRD4.4), DRD4 (gene 1815) (UniProt P21917); assay: NVS_GPCR_hDRD4.4: NovaScreen (NVS) G Protein-Coupled Receptor Assay for human Dopamine Receptor D4.4 (DRD4.4) (AID 2283264)
Sequence of human Dopamine Receptor D4.4 (DRD4.4), DRD4 (gene 1815) (P21917 whole entry, looked up): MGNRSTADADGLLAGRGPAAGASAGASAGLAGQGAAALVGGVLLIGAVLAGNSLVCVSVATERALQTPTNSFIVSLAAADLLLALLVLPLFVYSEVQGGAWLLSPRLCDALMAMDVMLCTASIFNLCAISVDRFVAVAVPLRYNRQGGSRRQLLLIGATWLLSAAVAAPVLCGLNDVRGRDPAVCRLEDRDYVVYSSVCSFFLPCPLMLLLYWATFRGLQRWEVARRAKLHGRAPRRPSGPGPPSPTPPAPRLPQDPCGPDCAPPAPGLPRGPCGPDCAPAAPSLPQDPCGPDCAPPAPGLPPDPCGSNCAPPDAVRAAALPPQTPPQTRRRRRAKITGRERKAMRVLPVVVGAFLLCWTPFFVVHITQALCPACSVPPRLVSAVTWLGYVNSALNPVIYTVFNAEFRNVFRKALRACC
Experimental: NVS_GPCR_hDRD4.4 is a biochemical, single-readout assay that uses extracted gene-proteins from CHO in a cell-free assay. Measurements were taken 1 hour after chemical dosing in a 96-well plate.NVS_GPCR_hDRD4.4 is one of one assay component(s) measured or calculated from the NVS_GPCR_hDRD4.4 assay. It is designed to make measurements of radioligand binding, a form of binding reporter, as detected with scintillation counting signals by Filter-based radiodetection technology.Data from the assay component NVS_GPCR_hDRD4.4 was analyzed into 1 assay endpoint. This assay endpoint, NVS_GPCR_hDRD4.4, was analyzed in the positive analysis fitting direction relative to DMSO as the negative control and baseline of activity. Using a type of binding reporter, loss-of-signal activity can be used to understand changes in the binding as they relate to the gene DRD4. Furthermore, this assay endpoint can be referred to as a primary readout, because the performed assay has only produced 1 assay endpoint. To generalize the intended target to other relatable targets, this assay endpoint is annotated to the gpcr intended target family, where the subfamily is rhodopsin-like receptor.
Binding assays used specific radioligands (tritiated, iodinated) with non-radioactive competitive displacement ligands in agonist or antagonist protocols (as indicated) and various reference compounds and inhibitors to titrate specific binding to receptors and transporters. Most enzyme assays (CYPs, kinases, phosphatases, proteases, HDACs) used recombinant protein and specific substrates (fluorescence mostly, some colorimetric and radioactive) and inhibitors, followed by a biochemical separation of substrate and product. All assays for the biochemical HTS were initially run in duplicate at a single concentration (10 uM for CYP450 assays and 25 uM for all others). […] Each assay was run with positive and negative controls, and concurrent controls on every plate. The follow-up (secondary) screen tested active chemical-pairs in concentration series, as well as a few additional assays not tested in the primary screen, some selected negative inactives, and several cases re-run in the concentration series for confirmatory purposes.

[2] = target: Beta-2 adrenergic receptor (Homo sapiens) (UniProt P07550); assay: NVS_GPCR_hAdrb2: NovaScreen (NVS) G Protein-Coupled Receptor Assay for human Adrenergic, Beta 2 Receptor (Adrb2) (AID 2283261)
Sequence of Beta-2 adrenergic receptor (Homo sapiens) (P07550 whole entry, looked up): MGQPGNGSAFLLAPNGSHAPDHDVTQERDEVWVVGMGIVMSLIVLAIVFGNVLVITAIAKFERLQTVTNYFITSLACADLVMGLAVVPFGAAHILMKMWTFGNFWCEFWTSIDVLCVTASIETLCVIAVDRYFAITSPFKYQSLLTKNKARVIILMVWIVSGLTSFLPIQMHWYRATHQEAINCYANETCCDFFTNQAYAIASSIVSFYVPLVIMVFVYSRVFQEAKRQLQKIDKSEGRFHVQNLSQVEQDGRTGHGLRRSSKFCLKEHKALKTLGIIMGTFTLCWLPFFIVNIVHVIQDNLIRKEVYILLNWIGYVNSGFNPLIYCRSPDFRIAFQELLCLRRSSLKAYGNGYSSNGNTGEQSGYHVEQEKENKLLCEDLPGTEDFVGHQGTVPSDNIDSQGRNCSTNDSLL
How it was run: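 Filter-based radioligand binding using receptor prepared from CHO cells, 1 h incubation, scintillation counting. Primary screen in duplicate at 25 uM, actives retested in concentration series; loss of binding relative to DMSO.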

[3] = target: human Serotonin, 5-Hydroxytryptamine Receptor 7 (5HT7), HTR7 (gene 3363) (UniProt P34969); assay: NVS_GPCR_h5HT7: NovaScreen (NVS) G Protein-Coupled Receptor Assay for human Serotonin, 5-Hydroxytryptamine Receptor 7 (5HT7) (AID 2283255);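 note: hits reduce specific radioligand binding relative to DMSO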
Sequence of human Serotonin, 5-Hydroxytryptamine Receptor 7 (5HT7), HTR7 (gene 3363) (P34969 whole entry, looked up): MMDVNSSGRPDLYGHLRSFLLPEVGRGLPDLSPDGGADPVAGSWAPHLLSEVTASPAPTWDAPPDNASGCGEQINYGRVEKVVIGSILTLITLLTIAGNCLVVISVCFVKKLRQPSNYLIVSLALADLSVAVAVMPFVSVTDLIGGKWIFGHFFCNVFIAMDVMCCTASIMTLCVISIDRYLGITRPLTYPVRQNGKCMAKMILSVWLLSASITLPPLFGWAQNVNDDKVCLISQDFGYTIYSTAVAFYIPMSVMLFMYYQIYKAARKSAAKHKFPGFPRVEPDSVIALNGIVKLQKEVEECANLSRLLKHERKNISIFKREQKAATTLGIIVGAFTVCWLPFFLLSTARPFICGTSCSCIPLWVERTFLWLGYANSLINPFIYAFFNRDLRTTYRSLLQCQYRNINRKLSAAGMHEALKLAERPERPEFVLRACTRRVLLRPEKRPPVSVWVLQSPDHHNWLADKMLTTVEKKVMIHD
How it was run: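 Radioligand displacement on membranes from CHO cells expressing human 5HT7, 1 h incubation, filter-based scintillation counting. Primary screen used a single 25 uM concentration in duplicate; actives were followed up in concentration series.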

[4] = target: human Adrenergic, Alpha 2A Receptor (Adra2A), ADRA2A (gene 150) (UniProt P08913); assay: NVS_GPCR_hAdra2A: NovaScreen (NVS) G Protein-Coupled Receptor Assay for human Adrenergic, Alpha 2A Receptor (Adra2A) (AID 2283257)
Sequence of human Adrenergic, Alpha 2A Receptor (Adra2A), ADRA2A (gene 150) (P08913 whole entry, looked up): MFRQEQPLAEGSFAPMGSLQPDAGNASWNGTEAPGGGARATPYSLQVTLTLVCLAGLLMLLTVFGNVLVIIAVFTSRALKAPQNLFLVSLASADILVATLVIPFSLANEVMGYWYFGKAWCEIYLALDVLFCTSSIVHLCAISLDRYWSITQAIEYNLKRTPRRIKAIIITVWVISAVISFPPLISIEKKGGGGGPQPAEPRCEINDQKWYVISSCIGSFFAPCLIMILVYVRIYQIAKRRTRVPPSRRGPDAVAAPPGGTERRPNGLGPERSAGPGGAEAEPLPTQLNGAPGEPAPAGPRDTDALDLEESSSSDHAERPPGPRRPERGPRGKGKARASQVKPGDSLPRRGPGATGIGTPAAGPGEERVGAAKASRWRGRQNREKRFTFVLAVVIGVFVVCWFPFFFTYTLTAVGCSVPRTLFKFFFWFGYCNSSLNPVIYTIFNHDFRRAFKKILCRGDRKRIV
How it was run: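 Radioligand filter-binding was run on HT29-derived membranes, cell-free, read by scintillation counting 1 h after dosing. Primary screening was in duplicate at 25 uM, with concentration series in follow-up. Loss of signal versus DMSO indicates displacement.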

[5] = target: human Adrenergic, Beta 1 Receptor (Adrb1), ADRB1 (gene 153) (UniProt P08588); assay: NVS_GPCR_hAdrb1: NovaScreen (NVS) G Protein-Coupled Receptor Assay for human Adrenergic, Beta 1 Receptor (Adrb1) (AID 2283258)
Sequence of human Adrenergic, Beta 1 Receptor (Adrb1), ADRB1 (gene 153) (P08588 whole entry, looked up): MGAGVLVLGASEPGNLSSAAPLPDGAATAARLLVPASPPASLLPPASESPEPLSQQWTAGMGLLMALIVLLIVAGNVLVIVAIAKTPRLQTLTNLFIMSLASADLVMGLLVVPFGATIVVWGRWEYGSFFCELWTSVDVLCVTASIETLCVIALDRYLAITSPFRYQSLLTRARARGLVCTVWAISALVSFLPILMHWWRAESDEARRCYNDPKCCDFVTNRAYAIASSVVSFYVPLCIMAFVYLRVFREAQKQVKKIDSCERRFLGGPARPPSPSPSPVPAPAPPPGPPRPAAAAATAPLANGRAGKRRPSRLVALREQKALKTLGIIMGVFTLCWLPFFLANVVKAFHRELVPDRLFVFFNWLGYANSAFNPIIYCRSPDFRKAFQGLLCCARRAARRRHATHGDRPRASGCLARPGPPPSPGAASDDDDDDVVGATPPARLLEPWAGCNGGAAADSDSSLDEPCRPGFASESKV
How it was run: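 Cell-free radioligand displacement on receptor from human neuroepithelioma cells; 2 h after dosing, filter-based scintillation counting. Primary screen in duplicate at 25 uM, actives retested in concentration series; loss of signal vs DMSO baseline.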

[6] = target: human Adrenergic, Alpha 2c Receptor (Adra2C), ADRA2C (gene 152) (UniProt P18825); assay: NVS_GPCR_hAdra2C: NovaScreen (NVS) G Protein-Coupled Receptor Assay for human Adrenergic, Alpha 2c Receptor (Adra2C) (AID 2283259)
Sequence of human Adrenergic, Alpha 2c Receptor (Adra2C), ADRA2C (gene 152) (P18825 whole entry, looked up): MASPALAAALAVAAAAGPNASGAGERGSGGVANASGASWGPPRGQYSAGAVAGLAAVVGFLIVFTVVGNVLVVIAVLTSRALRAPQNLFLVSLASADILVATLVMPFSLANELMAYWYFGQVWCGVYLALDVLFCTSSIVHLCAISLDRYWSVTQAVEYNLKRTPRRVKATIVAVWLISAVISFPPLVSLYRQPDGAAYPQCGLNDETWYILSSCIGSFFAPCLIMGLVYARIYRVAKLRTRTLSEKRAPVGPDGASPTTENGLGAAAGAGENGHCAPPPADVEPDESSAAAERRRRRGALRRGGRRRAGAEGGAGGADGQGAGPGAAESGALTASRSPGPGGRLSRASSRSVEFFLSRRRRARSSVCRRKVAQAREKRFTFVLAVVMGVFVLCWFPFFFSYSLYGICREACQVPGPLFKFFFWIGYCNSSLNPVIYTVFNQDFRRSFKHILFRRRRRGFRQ
How it was run: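 Radioligand binding on Sf9-expressed receptor membranes, 1 h after chemical dosing, filter-based scintillation read-out. Loss of binding fitted positively versus DMSO; primary duplicate screen at 25 uM, actives retested in concentration series.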

[7] = target: Type-1 angiotensin II receptor (Homo sapiens) (UniProt P30556); assay: NVS_GPCR_hAT1: NovaScreen (NVS) G Protein-Coupled Receptor Assay for human Angiotensin II receptor type 1 (AT1) (AID 2283263)
Sequence of Type-1 angiotensin II receptor (Homo sapiens) (P30556 whole entry, looked up): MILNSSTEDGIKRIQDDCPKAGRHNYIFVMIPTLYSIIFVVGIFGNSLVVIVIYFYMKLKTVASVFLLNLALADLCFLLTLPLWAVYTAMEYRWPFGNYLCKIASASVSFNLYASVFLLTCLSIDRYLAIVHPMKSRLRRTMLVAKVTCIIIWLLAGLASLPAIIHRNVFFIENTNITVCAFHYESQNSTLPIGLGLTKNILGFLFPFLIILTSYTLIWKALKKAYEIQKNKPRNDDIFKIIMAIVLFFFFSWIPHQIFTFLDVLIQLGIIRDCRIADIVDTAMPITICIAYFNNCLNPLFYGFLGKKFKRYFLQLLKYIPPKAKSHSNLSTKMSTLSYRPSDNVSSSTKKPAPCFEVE
How it was run: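 Membranes from KAN-TS cells; radioligand competitive displacement, 3 h, filtration and scintillation counting. Single-point duplicate screen at 25 uM, then concentration-response up to 50 uM for hits; loss of signal fitted versus DMSO.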

[8] = target: human Adenosine A1 Receptor (AdoRA1), ADORA1 (gene 134) (UniProt P30542); assay: NVS_GPCR_hAdoRA1: NovaScreen (NVS) G Protein-Coupled Receptor Assay for human Adenosine A1 Receptor (AdoRA1) (AID 2283254)
Sequence of human Adenosine A1 Receptor (AdoRA1), ADORA1 (gene 134) (P30542 whole entry, looked up): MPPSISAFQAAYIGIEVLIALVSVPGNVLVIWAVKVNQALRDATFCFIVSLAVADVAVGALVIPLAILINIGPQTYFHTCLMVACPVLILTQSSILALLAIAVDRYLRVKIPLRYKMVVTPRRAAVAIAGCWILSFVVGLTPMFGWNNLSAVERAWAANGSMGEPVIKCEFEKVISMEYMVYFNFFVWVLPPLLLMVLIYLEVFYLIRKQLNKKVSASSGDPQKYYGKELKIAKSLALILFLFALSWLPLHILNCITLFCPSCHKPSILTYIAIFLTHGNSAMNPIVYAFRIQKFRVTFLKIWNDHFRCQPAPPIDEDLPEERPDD
How it was run: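 Hum. cortical membranes + radioligand, cmpd 1 h; filtration, scintillation count. Readout = decrease vs DMSO. Primary 25 uM dup; hits → conc. series.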

[9] = target: human Adenosine A2a Receptor (AdoRA2a), ADORA2A (gene 135) (UniProt P29274); assay: NVS_GPCR_hAdoRA2a: NovaScreen (NVS) G Protein-Coupled Receptor Assay for human Adenosine A2a Receptor (AdoRA2a) (AID 2283256)
Sequence of human Adenosine A2a Receptor (AdoRA2a), ADORA2A (gene 135) (P29274 whole entry, looked up): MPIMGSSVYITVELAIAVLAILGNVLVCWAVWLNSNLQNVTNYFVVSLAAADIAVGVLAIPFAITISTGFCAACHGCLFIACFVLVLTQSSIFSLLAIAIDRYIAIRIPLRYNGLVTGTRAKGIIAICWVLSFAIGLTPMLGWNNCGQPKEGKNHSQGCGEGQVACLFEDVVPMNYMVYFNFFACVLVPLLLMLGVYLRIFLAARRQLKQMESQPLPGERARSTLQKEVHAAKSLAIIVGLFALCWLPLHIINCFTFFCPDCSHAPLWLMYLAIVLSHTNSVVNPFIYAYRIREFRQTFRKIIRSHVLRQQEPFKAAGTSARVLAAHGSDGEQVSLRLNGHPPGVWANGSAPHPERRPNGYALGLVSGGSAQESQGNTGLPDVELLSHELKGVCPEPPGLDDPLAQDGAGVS
How it was run: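 Cell-free radioligand binding on membranes from HEK293 expressing the receptor; competitive displacement read 1.5 h after dosing by filter-based scintillation counting. Primary screen in duplicate at 25 uM; actives followed in concentration series, with DMSO as baseline.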

[10] = target: human Adrenergic, Beta 3 Receptor (Adrb3), ADRB3 (gene 155) (UniProt P13945); assay: NVS_GPCR_hAdrb3: NovaScreen (NVS) G Protein-Coupled Receptor Assay for human Adrenergic, Beta 3 Receptor (Adrb3) (AID 2283262)
Sequence of human Adrenergic, Beta 3 Receptor (Adrb3), ADRB3 (gene 155) (P13945 whole entry, looked up): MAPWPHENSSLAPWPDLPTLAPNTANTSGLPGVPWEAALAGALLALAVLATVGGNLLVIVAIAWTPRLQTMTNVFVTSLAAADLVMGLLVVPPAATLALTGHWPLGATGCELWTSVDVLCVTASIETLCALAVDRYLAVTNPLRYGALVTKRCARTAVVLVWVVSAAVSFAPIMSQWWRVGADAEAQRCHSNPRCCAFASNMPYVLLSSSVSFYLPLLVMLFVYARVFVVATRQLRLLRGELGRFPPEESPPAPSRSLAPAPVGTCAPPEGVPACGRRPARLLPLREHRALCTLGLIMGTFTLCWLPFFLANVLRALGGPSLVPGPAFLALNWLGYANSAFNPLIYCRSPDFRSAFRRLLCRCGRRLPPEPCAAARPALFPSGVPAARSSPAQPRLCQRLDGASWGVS
How it was run: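 Membranes from SK-N-MC cells pretreated with isoproterenol and 8-bromo-cAMP were used in a radioligand competitive displacement binding assay. Binding was read by filter-based scintillation counting 1 hour after dosing. Primary screening was in duplicate at 25 uM, with concentration series in follow-up.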

Cc1cc(N=Nc2ccccc2C)ccc1N
AC50 [1]: 25 µM (active)

c1ccc2c(c1)-c1cccc3cccc-2c13
outcome [2]: inactive

CCCCCCCCn1sccc1=O
AC50 [3]: 17.9 µM (active)
outcome [4]: inactive
AC50 [5]: 12.2 µM (active)
AC50 [6]: 6.02 µM (active)
AC50 [7]: 10.9 µM (active)

Nc1ccc(N=Nc2ccccc2)cc1
outcome [8]: inactive

CCC[CH2][Sn]([Cl])([CH2]CCC)[CH2]CCC
AC50 [8]: 25 µM (active)
AC50 [3]: 0.354 µM (active)
AC50 [9]: 6.46 µM (active)
AC50 [4]: 3.65 µM (active)
AC50 [5]: 1.25 µM (active)
AC50 [2]: 5.47 µM (active)
AC50 [10]: 9.81 µM (active)
AC50 [7]: 1.78 µM (active)
AC50 [1]: 1.83 µM (active)

CCOC(=O)[C@]1(c2ccccc2)Oc2ccccc2[C@@H]1N
AC50 [3]: 0.0948 µM (active)
AC50 [4]: 6.2 µM (active)
AC50 [5]: 1.41 µM (active)
AC50 [6]: 0.611 µM (active)
AC50 [2]: 16.8 µM (active)
AC50 [10]: 4.96 µM (active)
AC50 [1]: 0.0481 µM (active)

CC(C)(O)c1cnn2c(-c3ccc(F)c(-c4c(F)cccc4C#N)c3)cnc2n1
AC50 [9]: 0.0738 µM (active)

CN(C)C(=O)Nc1ccc(Cl)cc1
outcome [2]: inactive

[Cl-].[Cl-].[Hg+2]
AC50 [3]: 0.928 µM (active)
AC50 [9]: 5.19 µM (active)
AC50 [4]: 2.23 µM (active)
AC50 [5]: 0.303 µM (active)
AC50 [6]: 0.227 µM (active)
AC50 [2]: 0.925 µM (active)
outcome [10]: inactive
AC50 [7]: 10.7 µM (active)
AC50 [1]: 1.76 µM (active)

Cc1cccc(N)c1N
AC50 [8]: 8.22 µM (active)
AC50 [9]: 4.24 µM (active)
outcome [2]: inactive

O=C(N[C@H](c1ccccc1)[C@@H]1CN2CCC1CC2)c1c(Cl)ccc(C(F)(F)F)c1Cl
AC50 [3]: 28.5 µM (active)
AC50 [5]: 37.5 µM (active)
outcome [10]: inactive
